From PubChem BioAssay (Tox21)
The source made the active and inactive calls. Calls follow the shape of the dose curve; as a rule, active = well fitted curve in the direction sought with a large enough effect in the repeat runs; inconclusive = weak or mixed curves; inactive = flat fitted curve, though single readings scatter.

Experiment: qHTS assay to test for compound auto fluorescence at 590 nm (red) in HEK293 cell free culture (AID 720683)
Conditions: cell-free medium autofluorescence, Ex540/Em590 red; series mostly up to 46 µM
In short: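 Tox21 10K library compounds were pinned into cell-free DMEM with 10% FBS and fluorescence was read at excitation 540 nm. Activity is expressed as Rose Bengal sodium equivalency.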

Compound	outcome
C[N+](C)(C)CCCCCC[N+](C)(C)C	inactive
NS(=O)(=O)c1cc2c(cc1Cl)NC(C1CC3C=CC1C3)NS2(=O)=O (stereo unspecified)	inactive
OCCOc1ccc(OCCO)cc1	inactive
COC(C)(C)CCCC(C)CC=O (stereo unspecified)	inactive
NC(=O)COCCN1CCN(C(c2ccccc2)c2ccc(Cl)cc2)CC1 (stereo unspecified)	inactive
C=CCCCCCCCCC=O	inactive
NS(=O)(=O)c1ccc(C(=O)O)cc1	inactive
CC(=O)c1ccccc1O	inactive
Cc1cccn2c(=O)c(-c3nnn[nH]3)cnc12	inactive
CC(C[N+](C)(C)C)OC(N)=O (stereo unspecified)	inactive
CCCCCCCCS(=O)(=O)Cl	inactive
CC(=O)OCC(=O)[C@@]1(O)CCC2C3CCC4=CC(=O)CC[C@]4(C)C3[C@@H](O)C[C@@]21C (stereo partly specified)	inactive
COC(=O)c1c(Cl)c(Cl)c(C(=O)OC)c(Cl)c1Cl	inactive
O=C1CCCC(=O)C1	inactive
CCOC(=O)c1ccc(C)cc1	inactive
CC1(C)C(O)C(C)(C)C1O (stereo unspecified)	inactive
CC/C=C\CC/C=C/C(OCC)OCC	inactive
COC(=O)[C@@H](N)Cc1ccc(O)c(O)c1	inactive
CCN1CCC[C@H]1CNC(=O)c1c(O)c(Cl)cc(Cl)c1OC	inactive
OC(CCN1CCCCC1)(c1ccccc1)C1CC2C=CC1C2 (stereo unspecified)	inactive
C1CN(CCOCCN2CCOCC2)CCO1	inactive
COc1nc(N)nc2c1ncn2[C@@H]1O[C@H](CO)[C@@H](O)[C@@H]1O	inactive
CCOC(C)(C)C	inactive
C=CCS(=O)(=O)O	inactive
O=C(O)COc1nn(Cc2ccccc2)c2ccccc12	inactive
CC(C)NCC(O)c1ccc(NS(C)(=O)=O)cc1 (stereo unspecified)	inactive
CO[Si](CCCOCC1CO1)(OC)OC (stereo unspecified)	inactive
CCSC(=O)N(CC(C)C)CC(C)C	inactive
NC(=O)c1ccc([N+](=O)[O-])cc1	inactive
CCCN1CCCC[C@H]1C(=O)Nc1c(C)cccc1C	inactive

Experiment: qHTS assay to test for compound auto fluorescence at 590 nm (red) in HepG2 cell free culture (AID 720684)
Conditions: cell-free medium autofluorescence, red 540/590 nm; series mostly up to 46 µM
In short: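 Ex 540 / Em 590 nm read of compound in cell-free MEM (10% FBS). Rose Bengal sodium reference.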

Compound	outcome
C[N+](C)(C)CCCCCC[N+](C)(C)C	inactive
NS(=O)(=O)c1cc2c(cc1Cl)NC(C1CC3C=CC1C3)NS2(=O)=O (stereo unspecified)	inactive
OCCOc1ccc(OCCO)cc1	inactive
COC(C)(C)CCCC(C)CC=O (stereo unspecified)	inactive
CCOC(=O)CCC(C)=O	inactive
NC(=O)COCCN1CCN(C(c2ccccc2)c2ccc(Cl)cc2)CC1 (stereo unspecified)	inactive
C=CCCCCCCCCC=O	inactive
NS(=O)(=O)c1ccc(C(=O)O)cc1	inactive
CC[N+](C)(C)c1cccc(O)c1	inactive
CC(=O)c1ccccc1O	inactive
Cc1cccn2c(=O)c(-c3nnn[nH]3)cnc12	inactive
CC(C[N+](C)(C)C)OC(N)=O (stereo unspecified)	inactive
CCCCCCCCS(=O)(=O)Cl	inactive
O=C1CCCC(=O)C1	inactive
CCOC(=O)c1ccc(C)cc1	inactive
O=C(CCCN1CCN(c2ccccn2)CC1)c1ccc(F)cc1	inactive

Compound	outcome
CC1(C)C(O)C(C)(C)C1O (stereo unspecified)	inactive
CC/C=C\CC/C=C/C(OCC)OCC	inactive
COc1c(N2C[C@@H]3CCCN[C@@H]3C2)c(F)cc2c(=O)c(C(=O)O)cn(C3CC3)c12	inactive
COC(=O)[C@@H](N)Cc1ccc(O)c(O)c1	inactive
CCN1CCC[C@H]1CNC(=O)c1c(O)c(Cl)cc(Cl)c1OC	inactive
C1CN(CCOCCN2CCOCC2)CCO1	inactive
COc1nc(N)nc2c1ncn2[C@@H]1O[C@H](CO)[C@@H](O)[C@@H]1O	inactive
C=C[Si](OC(=C)C)(OC(=C)C)OC(=C)C	inactive
CCOC(C)(C)C	inactive
C=CCS(=O)(=O)O	inactive
CC(C)CNCC(C)C	inactive
O=C(O)COc1nn(Cc2ccccc2)c2ccccc12	inactive
CO[Si](CCCOCC1CO1)(OC)OC (stereo unspecified)	inactive
NC(=O)c1ccc([N+](=O)[O-])cc1	inactive
CCCN1CCCC[C@H]1C(=O)Nc1c(C)cccc1C	inactive

Experiment: qHTS assay to test for compound auto fluorescence at 460 nm (blue) in HepG2 cell free culture (AID 720685)
Conditions: Cell-free culture medium, blue autofluorescence 405/460 nm; series mostly up to 46 µM
In short: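 Cell-free plates of MEM plus 10% FBS received 23 nL compound or DMSO vehicle; blue-channel (405/460 nm) intensity scored against triamterene as reference fluorophore.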

Compound	outcome
C[N+](C)(C)CCCCCC[N+](C)(C)C	inactive
NS(=O)(=O)c1cc2c(cc1Cl)NC(C1CC3C=CC1C3)NS2(=O)=O (stereo unspecified)	inactive
OCCOc1ccc(OCCO)cc1	inactive
COC(C)(C)CCCC(C)CC=O (stereo unspecified)	inactive
CCOC(=O)CCC(C)=O	inactive
NC(=O)COCCN1CCN(C(c2ccccc2)c2ccc(Cl)cc2)CC1 (stereo unspecified)	inactive
C=CCCCCCCCCC=O	inactive
NS(=O)(=O)c1ccc(C(=O)O)cc1	inactive
CC[N+](C)(C)c1cccc(O)c1	inactive
O=C(O)CCCc1ccccc1	inactive
CC(=O)c1ccccc1O	inactive
Cc1cccn2c(=O)c(-c3nnn[nH]3)cnc12	inactive
c1ccc([C@H]2CN3CCSC3=N2)cc1	inactive
CC(C[N+](C)(C)C)OC(N)=O (stereo unspecified)	inactive
CCCCCCCCS(=O)(=O)Cl	inactive
O=[N+]([O-])c1ccc(F)cc1F	inactive
CC(=O)OCC(=O)[C@@]1(O)CCC2C3CCC4=CC(=O)CC[C@]4(C)C3[C@@H](O)C[C@@]21C (stereo partly specified)	inactive
COC(=O)c1c(Cl)c(Cl)c(C(=O)OC)c(Cl)c1Cl	inactive
O=C1CCCC(=O)C1	inactive
CCOC(=O)c1ccc(C)cc1	inactive

Compound	outcome
O=C(CCCN1CCN(c2ccccn2)CC1)c1ccc(F)cc1	inactive
CC1(C)C(O)C(C)(C)C1O (stereo unspecified)	inactive
CC/C=C\CC/C=C/C(OCC)OCC	inactive
COc1c(N2C[C@@H]3CCCN[C@@H]3C2)c(F)cc2c(=O)c(C(=O)O)cn(C3CC3)c12	inactive
COC(=O)[C@@H](N)Cc1ccc(O)c(O)c1	inactive
CCN1CCC[C@H]1CNC(=O)c1c(O)c(Cl)cc(Cl)c1OC	inactive
OC(CCN1CCCCC1)(c1ccccc1)C1CC2C=CC1C2 (stereo unspecified)	inactive
C1CN(CCOCCN2CCOCC2)CCO1	inactive
COc1nc(N)nc2c1ncn2[C@@H]1O[C@H](CO)[C@@H](O)[C@@H]1O	inactive
C=C[Si](OC(=C)C)(OC(=C)C)OC(=C)C	inactive
CCOC(C)(C)C	inactive
C=CCS(=O)(=O)O	inactive
CC(C)CNCC(C)C	inactive
Oc1ccc(C2CNCCc3c2cc(O)c(O)c3Cl)cc1 (stereo unspecified)	inactive
O=C(O)COc1nn(Cc2ccccc2)c2ccccc12	inactive
CC(C)NCC(O)c1ccc(NS(C)(=O)=O)cc1 (stereo unspecified)	inactive
CO[Si](CCCOCC1CO1)(OC)OC (stereo unspecified)	inactive
CCSC(=O)N(CC(C)C)CC(C)C	inactive
NC(=O)c1ccc([N+](=O)[O-])cc1	inactive
CCCN1CCCC[C@H]1C(=O)Nc1c(C)cccc1C	inactive
